The record followed here is PubChem BioAssay AID602281 (The Scripps Research Institute Molecular Screening Center, 2012).

Where “and” joins values, the source holds several entries; their conditions need not be identical. Equal entries are not always repeated. Hit rate of the full screen: of about 360,000 compounds, about 2,900 (0.81%) were called active.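 How the source made its calls: active means inhibition above the mean inhibition across every tested compound plus 3 SD (cut at about 22% in these data); inactive means the rest.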 This excerpt belongs to a sample that is enriched for actives. Where a structure was tested more than once in an assay, its records may differ in their call.

Chain of Perilipin-5 (Homo sapiens) + 1-acylglycerol-3-phosphate O-acyltransferase ABHD5 (Homo sapiens) (Q00G26 whole entry, looked up): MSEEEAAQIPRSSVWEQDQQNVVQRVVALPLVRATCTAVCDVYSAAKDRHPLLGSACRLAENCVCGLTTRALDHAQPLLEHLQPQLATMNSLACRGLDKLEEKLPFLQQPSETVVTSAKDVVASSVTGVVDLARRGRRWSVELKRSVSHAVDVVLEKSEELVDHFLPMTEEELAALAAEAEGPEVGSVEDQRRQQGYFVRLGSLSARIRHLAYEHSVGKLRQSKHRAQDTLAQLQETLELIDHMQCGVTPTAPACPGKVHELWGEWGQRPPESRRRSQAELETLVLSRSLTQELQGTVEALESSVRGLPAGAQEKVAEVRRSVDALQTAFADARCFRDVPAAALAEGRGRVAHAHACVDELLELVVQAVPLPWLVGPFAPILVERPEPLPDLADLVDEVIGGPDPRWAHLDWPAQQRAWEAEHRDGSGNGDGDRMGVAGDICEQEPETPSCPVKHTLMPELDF
Chain of Perilipin-5 (Homo sapiens) + 1-acylglycerol-3-phosphate O-acyltransferase ABHD5 (Homo sapiens) (Q8WTS1 whole entry, looked up): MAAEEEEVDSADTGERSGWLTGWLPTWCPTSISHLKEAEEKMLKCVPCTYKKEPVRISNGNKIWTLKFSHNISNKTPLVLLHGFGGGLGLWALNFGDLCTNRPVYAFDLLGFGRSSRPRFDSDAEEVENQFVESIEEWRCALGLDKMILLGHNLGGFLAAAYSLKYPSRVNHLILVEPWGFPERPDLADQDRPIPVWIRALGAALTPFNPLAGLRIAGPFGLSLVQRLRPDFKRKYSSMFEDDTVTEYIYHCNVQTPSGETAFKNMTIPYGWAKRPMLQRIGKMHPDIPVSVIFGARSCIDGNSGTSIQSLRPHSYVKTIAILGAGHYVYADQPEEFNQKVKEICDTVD

This test addresses Perilipin-5 (Homo sapiens) + 1-acylglycerol-3-phosphate O-acyltransferase ABHD5 (Homo sapiens) (UniProt Q00G26+Q8WTS1). Put plainly: blockers of ABHD5 binding to perilipin-5 – cell lysate, split luciferase complementation, luminescence, primary screen (AID 602281).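 Further: 0% = DMSO only wells and the 100% control is not disclosed.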 The following applies: Split G. princeps luciferase complementation, 4 h, at 4 µM, stronger effect = higher value.
With `COc1cc(C(=O)NNC(=O)c2ccc(S(=O)(=O)N3CCCCC3)cc2)cc(OC)c1OC`, the inhibition was 0.06% (inactive).
With `COc1ccc(NC(=O)C2=C(C)NC(=O)NC2c2ccccc2[N+](=O)[O-])cc1` (configuration not stated) the figure was -1.09% (inactive).
With `CC(Sc1nncs1)C(=O)NCc1ccc2c(c1)OCO2` (configuration not stated) the figure was -10.2% (inactive).
For `Cc1cccc(NC(=O)c2cccc(C(=O)Nc3cccc(C)c3C)n2)c1C`, the inhibition is -2.21% (inactive).
On to `O=C(NC1CCCCC1)C(c1cc2ccccc2o1)n1c(=O)c(-c2ccco2)nc2ccccc21` (configuration not stated), for which the inhibition was 78.2% (active).
On to `CCc1nnc(NC(=O)C2CC(=O)N(c3ccc4c(c3)OCCO4)C2)s1` (configuration not stated), for which the inhibition is -9.44% (inactive).
As for `Cc1ccccc1CN1C[C@@H]2C[C@@H](c3cn(C)nc3-c3ccccc3)N3CCC[C@@]23C1=O`, the inhibition is 22.1% (active).
With `O=C1OCCOC2CCCc3oc(-c4ccccc4)c1c32` (configuration not stated) the figure was -3.07% (inactive); with `COC(=O)C1(C)NC(c2ccc(C)cc2)C2C(=O)N(c3ccc(F)cc3)C(=O)C21` (configuration not stated), 4.79% (inactive); with `Cc1csc(NC(=O)C2CCN(S(=O)(=O)c3ccccc3)CC2)n1`, 2.8% (inactive).
With `O=C(C1CCCO1)N1CCN(C(=O)C23CC4CC(CC(C4)C2)C3)CC1` (configuration not stated) the figure was 0.93% (inactive).
`CC(=O)Nc1ccc(NC(=O)c2ccc3c(c2)C(=O)N(c2ccccc2C)C3=O)cc1`: the inhibition is 6.37% (inactive).
The figure for `O=C(NNc1ccccn1)c1ccc(Cl)nc1` is 74% (active); for `Cc1ccn2cc(-c3nonc3C)cc2c1` it is -1.69% (inactive).
The figure for `CCc1nc(C)cn1S(=O)(=O)c1cc([N+](=O)[O-])ccc1Cl` is 4.39% (inactive); for `COc1cccc(N2CC(NS(=O)(=O)c3cccs3)CC2=O)c1` (configuration not stated) it is 0.8% (inactive).
With `N#Cc1ccc(-c2nc3c(Cl)cc(C(F)(F)F)cn3c2Cc2ccccc2C(F)(F)F)cc1` the figure was 0.66% (inactive).
On to `Cc1ccc(S(=O)(=O)N(C)C)cc1NC(=O)c1ccccc1Br`, for which the inhibition is -0.6% (inactive).
The figure for `Cc1nc2sc(C(c3ccco3)N3CCC4(CC3)OCCO4)c(O)n2n1` (configuration not stated) is 22.7% (active); for `CCNC(=O)CC1C(=O)N(c2ccc(OC)cc2)C(=S)N1CCc1ccncc1` (configuration not stated) it is 2.72% (inactive).
With `O=C(OCc1cc(Cl)ccc1OC(F)F)c1cccnc1` the figure was 4.48% (inactive); with `CC1=NNC(=O)C1CC(=O)N/N=C/c1ccncc1` (configuration not stated), 0.97% (inactive); with `COC(=O)[C@@]12C[C@@H](CC(=O)NCc3cccc(C(F)(F)F)c3)C(=O)N(Cc3ccco3)C1=CCC(C)(C)C2`, -1.98% (inactive).
The figure for `CN(C)c1cccc(C(=O)N2CCC(n3nccc3NC(=O)C3CCOC3)CC2)c1` (configuration not stated) is -0.66% (inactive); for `COc1ccccc1CNC(=O)Cn1cc2c(n1)CCCC2` it is 8.04% (inactive).
With `CC(C=Cc1ccccc1)=NNS(=O)(=O)c1ccc([N+](=O)[O-])cc1`, the inhibition is 1.47% (inactive).
With `COc1ccc(CN2CCN(Cc3cn(C)nc3-c3ccccc3)CC2CCO)c(C)c1C` (configuration not stated) the figure was 8.28% (inactive).
Take `O=c1cc(O)c(-c2cccc(C(F)(F)F)c2)c(Cl)[nH]1`: the inhibition was 1.03% (inactive).
Consider `Cc1ccc(-n2nc(-c3ccco3)cc2C(=O)NCc2cccnc2)cc1`, for which the inhibition is 36.3% (active).
For `Oc1c(C(c2ccco2)N2CCC3(CC2)OCCO3)sc2ncnn12` (configuration not stated), the inhibition was 12.2% (inactive).
For `COc1ccc(OC)c(/C(C)=N\NC(=O)c2cc3cc(Cl)ccc3n2C)c1`, the inhibition was 5.51% (inactive).
On to `CC(=O)Nc1ccc(C=CC(=O)c2ccc([N+](=O)[O-])cc2)cc1`, for which the inhibition is 27.1% (active).
With `COc1cccc(C2CC(c3ccccc3)=NN2S(=O)(=O)c2ccccc2)c1OC` (configuration not stated), the inhibition was -7.74% (inactive).
The figure for `O=C(/C=C/c1ccc(Cl)cc1Cl)c1cccnc1` is 74.7% (active).
With `CCN(CC)S(=O)(=O)c1cccc(-c2n[nH]c(=S)n2/N=C/c2ccc(C(=O)OC)cc2)c1` the figure was -11.2% (inactive).
With `CC(=O)NC1=NN(C(C)=O)C(C)(CCS(=O)(=O)c2ccc(Cl)c(Cl)c2)S1` (configuration not stated) the figure was 2.36% (inactive); with `O=C(Nc1ccccc1C(F)(F)F)N1CCCC1c1cccnc1` (configuration not stated), 11.2% (inactive); with `O=[N+]([O-])c1c(NCCO)cc(Sc2nc3ccccc3s2)c2nonc12`, 42.8% (active).
Consider `O=C(c1cccc(F)c1)N1CCC(O)(c2cccnc2)CC1`, for which the inhibition is 0.25% (inactive).
The figure for `COc1ccc(/C(O)=C2\C(=O)C(=O)N(Cc3ccco3)C2c2ccc(OC)cc2OC)cc1` (configuration not stated) is 28.9% (active); for `Cc1ccc(CN2C(=O)CCC2C(=O)NCCCN2CCCCC2C)cc1` (configuration not stated) it is 1.42% (inactive).
The figure for `CCOCN(C(=O)Cn1c(C(C)O)nc2ccccc21)c1c(C)cccc1CC` (configuration not stated) is -2.38% (inactive).
For `Cc1ccc(C(=O)NCC(=O)OCC(=O)Nc2cccc(S(=O)(=O)N3CCCC3)c2)cc1C`, the inhibition was -2.63% (inactive).
The figure for `CC(=O)c1ccc(N2CCN(S(=O)(=O)c3c(C)[nH]c(=O)[nH]c3=O)CC2)cc1` is 1.36% (inactive).
The figure for `CN1c2ccc(C=O)c3c(C=O)ccc(c23)N(C)C1(C)C` is 7.33% (inactive).
The figure for `C(=C\c1ccccc1)/CSc1nnc(-c2cccnc2)n1Cc1ccco1` is 7.27% (inactive); for `CCN(CC(=O)Nc1ccc(Cl)c(S(=O)(=O)N(C)C)c1)Cc1nc2ccccc2c(=O)[nH]1` it is -4.43% (inactive); for `CCOC(=O)C(=Cc1ccccc1)C(=O)c1ccccc1` it is 86.5% (active).
As for `Cc1ccc(C(=O)NC(=S)NCc2cccnc2)cc1`, the inhibition is 2.77% (inactive).
For the compound `O=C(O)c1cccnc1NC1CCCC1`, the inhibition is 7.94% (inactive).
With `COc1ccc(C(=O)/C=C/c2cccnc2)c(OC)c1` the figure was 22.4% (active).
With `NS(=O)(=O)c1ccc(CNC(=O)c2cc(S(=O)(=O)N3CCOCC3)ccc2N2CCCC2)cc1` the figure was 4.8% (inactive); with `C=CCN(c1ccc(C(N)=O)cc1)S(C)(=O)=O`, 0.17% (inactive); with `COc1cc(/C=C/CNC[C@H]2O[C@@H](n3cnc(C(N)=O)n3)[C@H](O)[C@@H]2O)ccc1O`, 9.45% (inactive).
With `CN(CCO)S(=O)(=O)c1ccc2c(c1)C(=O)c1cc(S(=O)(=O)N(C)CCO)ccc1-2` the figure was -0.45% (inactive); with `Cc1c(CCOC(=O)CC23CC4CC(CC(C)(C4)C2)C3)sc[n+]1Cc1ccc([N+](=O)[O-])cc1`, 19% (inactive) and 24.3% (active).
Consider `FC(F)(F)C1CCCN(c2nsc3ccccc23)C1` (configuration not stated), for which the inhibition was 28.5% (active).
The figure for `Cc1ccc(CS(=O)(=O)CCC(=O)NC2CC2)cc1` is 0.91% (inactive); for `CCCCN(C(C)=O)c1ccc2c(c1)C1CC2CCN1Cc1ccccc1` (configuration not stated) it is -6.18% (inactive).
The figure for `COc1ccc(NC(=O)/C(Cl)=C(/Cl)S(=O)Cc2ccc(C)cc2)cn1` (configuration not stated) is 96.3% (active); for `CCOc1ccc(NC(=O)CN(C)CC(=O)Nc2cccc(Cl)c2C)cc1OCC` it is -2.27% (inactive); for `COc1ccccc1-c1sc2ccccc2c1-c1ccc(Br)nc1` it is -7.49% (inactive).
As to `CCCCCCCCCCCCCCCC(=O)OC/C=C(C)/C=C/C=C(C)/C=C/C1=C(C)CCCC1(C)C`, the inhibition was -4.62% (inactive).
With `COc1ccccc1NC(=O)CC(NCCN(C)C)C(=O)O` (configuration not stated), the inhibition is 0.5% (inactive).
With `CC1=CC(C)(C)Nc2ccc(OC(=O)CN3C(=O)C4CCCCC4C3=O)cc21` (configuration not stated) the figure was 75% (active); with `Cn1c2c(c(=O)n(C)c1=O)C(c1cccc(F)c1)C(C#N)=C(N)O2` (configuration not stated), 12.7% (inactive); with `O=C1C(Cl)=C(Oc2ccccc2)C(=O)c2ccccc21`, 84.3% (active).
With `CN(C)CCOC(=O)C(c1ccccc1)C1(O)CCCC1` (configuration not stated), the inhibition is -6.36% (inactive).
In the case of `O=C(Cn1cnc2c(nnn2-c2ccccc2)c1=O)N1CCC(Cc2ccccc2)CC1`, the inhibition is 7.96% (inactive).
Take `CCC(C)CN1C(=O)CSCC1(C)C(=O)NCc1ccccc1` (configuration not stated): the inhibition is -0.17% (inactive).
With `O=C1CC[C@@H](C(=O)N2CSC[C@@H]2C(=O)Nc2ccc(C(F)(F)F)cc2)N1` the figure was -0.42% (inactive); with `O=C(C(=O)N1CCc2ccccc2C1)c1c[nH]c2ccccc12`, 0.81% (inactive).
On to `CC(=O)Nc1ccc(NC(=O)CC2CCCC2)cc1`, for which the inhibition was 1.52% (inactive).
Consider `Nc1ccc2nc3c(=O)[nH]c(=S)[nH]c3nc2c1`, for which the inhibition was 35% (active).
The figure for `O=[N+]([O-])c1ccc(S(=O)(=O)Nc2cccc(-c3ccc(N4CCCC4)nn3)c2)cc1` is -6.73% (inactive); for `COc1cccc(OC)c1CN(C)C(=O)c1cnccc1C(F)(F)F` it is 4.28% (inactive).
In the case of `COc1cccc(C(CC(=O)NCCN2CCOCC2)NS(=O)(=O)c2ccc(C)cc2)c1OC` (configuration not stated), the inhibition is 9.39% (inactive).
With `O=C(CNC(=O)C12CC3CC(CC(C3)C1)C2)OCC(=O)N1CCCCC1` the figure was -6.36% (inactive).
`Cc1cc(C)c2c(n1)sc1c(=O)n(-c3ccccc3)c(=O)[nH]c12`: the inhibition was 9.86% (inactive).
The figure for `O=C(CCC(=O)OCC(F)(F)C(F)F)NCc1ccccc1` is -6.31% (inactive).
As to `Cc1ccc(NNC(=O)c2cccs2)cc1Cl`, the inhibition is 0.05% (inactive).
With `C=C(C)C(=O)Nc1cccc(C2=NOC3(C2)C[C@H](C(N)=O)N(C(=O)C(c2ccccc2)c2ccccc2)C3)c1` (some centres not stated) the figure was 0.12% (inactive); with `O=S(=O)(/C=C/c1ccccc1)N1CCNCC1`, -10.8% (inactive).
Turning to `Cc1cc(C)cc(N)c1`, the inhibition is -4.69% (inactive).
The figure for `O=C(NCc1ccccc1Cl)c1csc([C@@H]2O[C@H](CO)[C@@H](O)[C@H]2O)n1` is -7.69% (inactive); for `CC(=O)c1c(C)[nH]c(C(=O)COc2ccc3c(C)cc(=O)oc3c2)c1C` it is -4.41% (inactive); for `O=Cc1ccc(OCc2cn3ccccc3n2)cc1` it is -8.56% (inactive).
